# In the library only some 3.8% were active in any assay of this set; here they are far more common.
# Nrf2 block – Nrf2 qHTS screen for inhibitors | Potency, µM (doses to about 46 µM), for inactives: top-dose activity change, negative = inhibition, most hits filed as inhibitors | A549 ARE-Fluc reporter, luciferase luminescence, 18-24 h | 360,000 compounds, 2.1% hits | AID 504444, 2011; note: % is set by controls: 0 for no effect and ±100 for the full control effect; nearly all actives have a fitted effect of over 60% in size
#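 Nrf2 activity is the BugLite luminescence, read 15 min after reagent at room temperature, following CellTiter-Fluor cytotoxicity readout (30 min, 37C). Compound titrations were applied for 18-24 h to 5000 A549 ARE_Fluc cells/well in 5% FBS OPTI-MEM.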
# ATXN2 expr inh – Primary qHTS for Inhibitors of ATXN expression; HEK-293 ATXN2-luciferase reporter, luminescence, 24 h; Potency, µM (series often up to 57 µM), for inactives: at the highest dose activity change, negative = inhibition, hits mostly inhibitors; 360,000 compounds, 0.72% hits; AID 1745845, 2022; note: % is set by controls: 0 for no effect and ±100 for the full control effect; nearly all actives have a fitted effect of over 55% in size
#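 qHTS (up to 57 uM final) was run with 24 h compound exposure of reporter cells at 37 °C. Each well was multiplexed: SteadyGlo luminescence measured ATXN2-luciferase expression after a fluorogenic Gly-Phe-AFC viability readout (25 uM final).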
# TGFb SMAD3 inh – qHTS for Inhibitors of TGF-b | HepG2 CAGA-GFP TGF-b/SMAD3 reporter, GFP fluorescence, 18 h; TGF-beta stimulated, 500 pg/mL final | Potency, µM (doses to about 46.1 µM), inactives show at the highest dose activity, negative = inhibition, actives largely listed as inhibitors | 410,000 compounds, 1.2% hits | AID 588855, 2011; note: % is set by controls: 0 for no effect and ±100 for the full control effect; nearly all actives have a fitted effect of over 65% in size
#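 TGF-beta reporter screen: HEPG2 CAGA-GFP, 1% FBS, 500 pg/mL TGF-beta final, 18 h; per-cell GFP summed per well; curves fitted and categorized by class.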
# A549 viability – Nrf2 qHTS screen for inhibitors: counterscreen for cytotoxicity; A549 ARE-Fluc cells, CellTiter-Fluor viability, 18-24 h; Potency, µM (doses to about 46 µM), for the others: at the highest dose activity change, negative = cytotoxicity, actives largely listed as inhibitors; 390,000 compounds, 0.16% hits; note: % is set by controls: 0 for no effect and ±100 for the full control effect
#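 Cytotoxicity counterscreen: CellTiter-Fluor fluorescence was measured in A549 ARE_Fluc cells after 18-24 h of compound exposure in a concentration series. The subsequent BugLite luminescent read reports ARE-luciferase activity.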
# S2 tox – Viability Counterscreen for Primary qHTS for Inhibitors of ATXN expression; S2 cells (HEK-293 line with an ATXN2-luciferase reporter) viability, CellTiter-Fluor protease fluorescence, 24 h; Potency, µM (doses to about 56.7 µM), hits mostly cytotoxic; 400,000 compounds, 0.49% hits; AID 651635, 2014; note: nearly all actives have a fitted effect of over 40% in size
# HepG2 tox – qHTS for Inhibitors of TGF-b: Cytotox Counterscreen. HepG2 CAGA-GFP viability, ATP luminescence, 18 h. Potency, µM (top dose mostly 46.1 µM), without a hit: at the highest dose activity change, negative = cytotoxicity, most hits filed as cytotoxic. 410,000 compounds, 0.76% hits. AID 588856, 2011
#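 CellTiter-Glo luminescence gave cytotoxicity after 18 hours at 37 degrees C. The cells were HepG2 CAGA-GFP in 1% FBS DMEM, stimulated with 500 pg/mL TGF-beta after compound addition. %Activity was normalised to no-cell wells (complete cell-killing) and DMSO (no toxicity), and curves were fitted and classified.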
# An asterisk follows results filed as active; i = inactive; ? = inconclusive; . = no result given. Calls come from the whole dose curve; as a rule, active = well fitted curve in the direction sought with a large enough effect; inconclusive = small, poorly fitted or top-dose-only effect, or another doubt; inactive = no such curve, though single readings can be large; an effect the other way counts as inactive or inconclusive. Potency is the fitted concentration of half-maximal effect.
SMILES,Nrf2 block,ATXN2 expr inh,TGFb SMAD3 inh,A549 viability,S2 tox,HepG2 tox
CCCCCCCCCNC(=O)[C@H](NC(=O)COc1ccccc1)[C@@H]1NC(C(=O)OC)C(C)(C)S1 (some centres undefined),?,9%,11µM*,?,?,-6%
COc1ccccc1NC(=O)N1CCN(c2ccnc3cc(Cl)ccc23)CC1,13µM*,-36%,0%,-2%,i,-38%
Cc1cc2c(c(C)c1Cl)C(c1ccc3c(c1)OCO3)CC(O)(c1ccccc1)O2 (centres undefined),?,.,20µM*,-18%,.,18µM*
CC(=O)c1ccc(-c2ccc([C@H]3[C@@H]4C=CCC[C@@]4(C)C(=O)N3Cc3ccccc3)c(F)c2)cc1,23µM*,?,?,-28%,i,-15%
Cc1cccc(C)c1OCCn1c(CCNC(=O)C2CCCCC2)nc2ccccc21,-23%,.,13µM*,-11%,.,-59%
CCOC(=O)c1ccccc1NC(=O)CN1CCCN(Cc2cccc(Cl)c2)S1(=O)=O,-26%,.,-6%,-7%,.,-4%
O=C(N[C@@H](CO)C(=O)NCc1ccccc1)c1ccc(C(F)(F)F)cc1,-3%,7%,-2%,0%,i,-2%
CN(C(=O)COc1ccccc1C(=O)NCCOc1ccccc1)c1ccccc1,15µM*,?,?,?,?,-25%
C[C@@H]1CCCCO[C@H](CN(C)Cc2ccc(C(=O)O)cc2)[C@@H](C)CN([C@H](C)CO)C(=O)c2cc(N(C)C)ccc2O1,.,3%,-4%,.,i,-26%
CCOC(=O)Cc1ccc(NC(=O)n2ncc3cc(Cl)ccc32)cc1,-20%,20µM*,21%,5%,i,-17%
Cc1cc(C(=O)N/N=C/c2cc(Br)ccc2OC(=O)c2ccccc2Cl)n[nH]1,?,?,-22%,0%,.,-21%
O=C(CCc1nc2ccccc2c(=O)[nH]1)NCCN1C(=O)S/C(=C\c2ccc(OC(F)F)cc2)C1=O,?,11%,4%,-1%,i,10µM*
COc1cccc(C(=O)NC2CC3CCCC(C2)N3CC(=O)Nc2ccccc2C(F)(F)F)c1 (centres undefined),?,?,?,2%,?,-7%
CC(C)CC(N)c1csc(NC(=O)Nc2ccccc2C(C)C)n1 (centres undefined),.,?,?,.,?,-98%
CCN(c1ccccc1)S(=O)(=O)c1ccc(Cl)c(C(=O)Nc2ccncc2)c1,.,.,8%,.,i,-9%
Cc1ccc(NC(=O)Cc2c[nH]c3ccccc23)cc1S(=O)(=O)N1CCCCCC1,2%,-16%,-25%,-1%,i,-29%
CCN(CC)CCNC(=O)CCc1c(C)nc2c(c(C)nn2-c2ccc(C)cc2)c1C,14%,?,?,1%,i,-81%
CC1=C([N+](=O)[O-])C(c2ccc(Cl)cc2)NC(=O)N1 (centres undefined),-8%,-11%,12%,-3%,i,2%
CNc1snc(C)c1C(=O)OCC(=O)c1cc(F)ccc1OC,12µM*,-13%,-27%,-8%,i,-27%
CCCCN(CCCC)Cc1ccc(C(=O)NNC(=O)Nc2ccccc2)o1,7%,.,-26%,9%,i,-10%
Nc1cc(C(=O)O)c(N)c2c1C(=O)c1ccccc1C2=O,?,?,?,?,14µM*,-11%
O=C(NCC(c1cccnc1)N1CCN(c2ccccc2F)CC1)c1cccc(Cl)c1 (centres undefined),21µM*,-22%,1%,-17%,i,4%
Cc1cccnc1C(NC(=O)C1CCN(CCCc2ccccc2)CC1)c1ccc(Cl)cc1 (centres undefined),.,?,?,.,?,11µM*
